Data from PubChem BioAssay (Tox21).
Inconclusive results are not listed. A call without a number means that no potency is given here. Active and inactive are the calls of the source. Calls come from the whole dose curve.

Assay: qHTS assay for small molecule agonists of the p53 signaling pathway (AID 651631); note: nearly all actives have a fitted effect of over 15% in size
Conditions: HCT-116 p53RE-bla reporter, beta-lactamase FRET ratio, 16 h; series mostly up to 73.3 µM
Method in brief: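 Agonist mode screen using a stably integrated beta-lactamase gene under p53 response elements in HCT-116 cells. Compound exposure lasts 16 h at 37 °C; fluorescence intensity is measured following 2 h FRET substrate loading.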

SMILES	Potency
COC1=C(OC)C(=O)C(C/C=C(\C)CC/C=C(\C)CC/C=C(\C)CC/C=C(\C)CC/C=C(\C)CC/C=C(\C)CC/C=C(\C)CC/C=C(\C)CC/C=C(\C)CCC=C(C)C)=C(C)C1=O	inactive
COC(=O)C(CN)c1c[nH]c2ccc(OC)cc12 (configuration not stated)	inactive
CC(C)CCC[C@@H](C)[C@H]1CC[C@H]2[C@@H]3CC=C4C[C@@H](O)CC[C@]4(C)[C@H]3CC[C@]12C	inactive
C=N[C@@H](C(=O)N[C@@H]1C(=O)N2[C@@H]1SC(C)(C)[C@@H]2C(=O)O)c1ccccc1	inactive
Cc1c(O)c(=O)ccn1C	inactive
CCOC(=O)COc1ccc2c(=O)cc(-c3ccccc3)oc2c1	inactive
O=C1[O][Bi][O]c2ccccc21	inactive
O=P(O)(O)CP(=O)(O)O	inactive
CC12CCC(C1)C(C)(C)C2=O (configuration not stated)	inactive
CC(=O)Nc1ccc(OC(C)=O)cc1	inactive
CCN(CC)CCOC[C@H]1O[C@@H](O)[C@H](OCCN(CC)CC)[C@@H](O)[C@@H]1O	inactive
OCC1(CO)COC(C(Cl)(Cl)Cl)OC1	inactive
C=C1[C@H](CO)[C@@H](O)C[C@@H]1n1cnc2c(=O)[nH]c(N)nc21	inactive
O=S(=O)(O)CC(S)CS (configuration not stated)	inactive
COc1ccc(/C=N/NC(=O)c2ccncc2)c(C(=O)O)c1OC	inactive
CCCCCCCCCCCCCCCCCCOCC(COP(=O)([O-])OCC[N+](C)(C)C)OC (configuration not stated)	inactive
NC(=O)CC[C@@H]1NC(=O)[C@H](Cc2ccccc2)NC(=O)[C@H](Cc2ccc(O)cc2)NC(=O)[C@@H](N)CSSC[C@@H](C(=O)N2CCC[C@H]2C(=O)N[C@@H](CCCN=C(N)N)C(=O)NCC(N)=O)NC(=O)[C@H](CC(N)=O)NC1=O	inactive
CCC[C@@H]1C[C@@H](C(=O)N[C@@H]([C@H]2O[C@H](SC)[C@H](OP(=O)(O)O)[C@@H](O)[C@H]2O)[C@H](C)Cl)N(C)C1	inactive
C[C@H](NCCc1ccc(O)cc1)[C@H](O)c1ccc(O)cc1	inactive

SMILES	Potency
CC(C)(COP(=O)(O)OP(=O)(O)OC[C@H]1O[C@@H](n2cnc3c(N)ncnc32)[C@H](O)[C@@H]1OP(=O)(O)O)C(O)C(=O)NCCC(=O)NCCS (some centres not stated)	inactive
CC(CNC(=O)c1cccnc1)NC(=O)c1cccnc1 (configuration not stated)	inactive
O=C(O)c1cc(O)c2c(c1)[C@H]([C@H]1c3cc(C(=O)O)cc(O)c3C(=O)c3c(O[C@@H]4O[C@H](CO)[C@@H](O)[C@H](O)[C@H]4O)cccc31)c1cccc(O[C@@H]3O[C@H](CO)[C@@H](O)[C@H](O)[C@H]3O)c1C2=O	inactive
C=CCN1C(=O)C(CC(C)C)NC1=S (configuration not stated)	inactive
C[C@H](O)CN(C)C	inactive
CNC(=O)OCc1cccc(COC(=O)NC)n1	inactive
NC(=O)[C@H]1O[C@@H](O)[C@H](O)[C@@H](O)[C@@H]1O	inactive
O=P(O)(O)C(O)(Cn1ccnc1)P(=O)(O)O	inactive
NC(=O)[C@@H]1C[C@]2(NC(=O)NC2=O)c2cc(F)ccc2O1	inactive
COc1ccc([C@@H]2CC(=O)c3c(O)cc(O[C@@H]4O[C@H](CO[C@@H]5O[C@@H](C)[C@H](O)[C@@H](O)[C@H]5O)[C@@H](O)[C@H](O)[C@H]4O)cc3O2)cc1O	inactive
CC[C@H]1OC(=O)C[C@@H](O)[C@H](C)[C@@H](O[C@@H]2O[C@H](C)[C@@H](O[C@H]3C[C@@](C)(O)[C@@H](O)[C@H](C)O3)[C@H](N(C)C)[C@H]2O)[C@@H](CC=O)C[C@@H](C)C(=O)/C=C/C(C)=C/[C@@H]1CO[C@@H]1O[C@H](C)[C@@H](O)[C@@H](OC)[C@H]1OC	inactive
NC(=O)C1c2ccccc2CCc2ccccc21	inactive
CC(C)=CCC/C(C)=C/CC/C(C)=C/CC/C(C)=C/CC1=C(C)C(=O)c2ccccc2C1=O	inactive
COc1cc2c(c(OC)c1OC)-c1c(cc3c(c1OC)OCO3)C[C@@H](C)[C@](C)(O)C2	inactive
O=C1CCC(c2ccccc2)(C2CCN(Cc3ccccc3)CC2)C(=O)N1 (configuration not stated)	inactive
O=C(Cn1cnnn1)N[C@@H]1C(=O)N2C(C(=O)O)=C(CSc3nncs3)CS[C@H]12	inactive
CN[C@H](CC(C)C)C(=O)N[C@H]1C(=O)N[C@@H](CC(N)=O)C(=O)N[C@H]2C(=O)N[C@H]3C(=O)N[C@H](C(=O)N[C@@H](C(=O)O)c4cc(O)cc(O)c4-c4cc3ccc4O)[C@H](O)c3ccc(c(Cl)c3)Oc3cc2cc(c3O[C@@H]2O[C@H](CO)[C@@H](O)[C@H](O)[C@H]2O[C@H]2C[C@](C)(N)C(O)[C@H](C)O2)Oc2ccc(cc2Cl)[C@H]1O (some centres not stated)	inactive
CC[C@H]1OC(=O)[C@H](C)C(=O)[C@H](C)[C@@H](O[C@@H]2O[C@H](C)C[C@H](N(C)C)[C@H]2O)[C@](C)(OC)C[C@@H](C)C(=O)[C@H](C)[C@H]2N(CCCCn3cnc(-c4cccnc4)c3)C(=O)O[C@]12C	inactive
